The values that follow come from the supplement of paper PMC4723716.

± gives the uncertainty stated by the source. Whole data set: some 9,900 compounds, median “viability index relative to DMSO control” near 1, cut for the lowest 2% near 0.85. Only a selection was taken, and the lowest values are over-represented in it overall.

This experiment has as its system Plasmodium falciparum NF54 stage V gametocytes. The experiment in a line: viability index relative to DMSO control (fraction); higher = less gametocyte killing. The note with it: 2.5 µM, library set: Broad Institute DOS, incubation time: 72 h. In a few lines:
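Stage V gametocytes of P. falciparum NF54 were held in serum-free screening medium at 0.75% gametocytemia and 1.25% hematocrit, 10 µl per well of a 1,536-well plate, and exposed to compound at 2.5 µM for 72 hr at 37°C under low oxygen. A 3 µl mix of 2.5 µM MitoTracker Red CMXRos with 0.13% saponin was then added for one to two hours, after which one field per well was imaged and red particles of 20–70 µm2 were counted. The viability index equals this count divided by the plate mean from wells given solvent alone.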

Molecule `COc1ccc(C#Cc2cccc(-c3nc(C(=O)NCc4ccc5c(c4)OCO5)cc4c3[C@@H](CCO)N(S(=O)C(C)(C)C)C4)c2)cc1OC` (some centres undefined) displayed a viability index of 0.9061 ± 0.0023.
For `CN(C)C(=O)c1cccc(-c2ccc([C@H]3[C@@H]4CN(Cc5ccccc5F)C[C@H]3N4)cc2)c1`, the viability index amounted to 1.05 ± 0.084.
For `CO[C@@H]1CN(C)C(=O)c2cc(NS(C)(=O)=O)ccc2OC[C@@H](C)N(C(=O)C2CCOCC2)C[C@@H]1C`, the viability index amounted to 1.17 ± 0.07.
Turning to `COc1ccc(S(=O)(=O)N(C)C[C@@H]2Oc3ccc(NC(=O)Nc4ccc(C(F)(F)F)cc4)cc3C(=O)N([C@H](C)CO)C[C@H]2C)cc1`, the viability index came out at 0.957 ± 0.08.
The figure for `C/C=C/c1cccc(-c2nc(C(=O)Nc3nccs3)cc3c2[C@@H](CCO)N(C(=O)NC(C)C)C3)c1` is 0.867 ± 0.035; for `O=C(C[C@H]1CC[C@@H]2[C@H](COC[C@H](O)CN2Cc2ccc(C(F)(F)F)cc2)O1)N1CCc2ccccc2C1` it is 0.846 ± 0.011; for `CO[C@@H]1CN(C)C(=O)c2ccc(NS(C)(=O)=O)cc2OC[C@@H](C)N(C(=O)CN(C)C)C[C@H]1C` it is 0.977 ± 0.055.
Consider `C/C=C/c1ccc([C@H]2[C@H]3CN(S(=O)(=O)c4ccccc4)CC(=O)N3[C@H]2CO)cc1`, for which the viability index worked out at 1.03 ± 0.034.
Take `CN(C)C(=O)c1cccc(-c2ccc([C@@H]3[C@@H]4CN(Cc5ccccc5F)C[C@H]3N4)cc2)c1`: the viability index came to 0.977 ± 0.016.
Next, `COc1ccc(NC(=O)N(C)C[C@@H]2Oc3ccc(NC(=O)Nc4cccc5ccccc45)cc3CC(=O)N([C@@H](C)CO)C[C@H]2C)cc1`: 1.03 ± 0.033.
The figure for `O=C(C[C@H]1CC[C@H]2[C@@H](COC[C@H](O)CN2Cc2nccs2)O1)N1CCC(Cc2ccccc2)CC1` is 1.03 ± 0.078; for `Cc1ccccc1-c1ccc2c(c1)O[C@H](CN(C)C(=O)Nc1ccc(C(F)(F)F)cc1)[C@H](C)CN([C@H](C)CO)S2(=O)=O` it is 0.988 ± 0.082; for `COc1ccc(C#Cc2cccc(-c3nc(C(=O)N4CCN(Cc5ccccc5)CC4)cc4c3[C@@H](CCO)N(S(=O)C(C)(C)C)C4)c2)cc1OC` (some centres undefined) it is 0.826 ± 0.14.
In turn, `CC(C)(C)[S@](=O)N1Cc2cc(C(=O)N3CCOCC3)nc(-c3cccc(-c4ccccc4F)c3)c2[C@@H]1CCO` had a viability index of 1.07 ± 0.044.
The molecule `CN(C)C(=O)c1cccc(-c2ccc3c(c2)[C@@H]2[C@@H](CCN2C(=O)Cc2ccccc2)[C@H](CO)N3)c1` came in with a viability index of 0.991 ± 0.022.
For `Cc1ccc(S(=O)(=O)N(C)C[C@H]2Oc3cc(C#CC4CCCC4)ccc3S(=O)(=O)N([C@@H](C)CO)C[C@H]2C)cc1`, the viability index was 0.713 ± 0.03.
In the case of `COc1cccc(S(=O)(=O)N(C)C[C@H]2Oc3cc(Br)ccc3S(=O)(=O)N([C@@H](C)CO)C[C@H]2C)c1`, the viability index turned out to be 0.978 ± 0.026.
Molecule `N#Cc1ccc(-c2ccc3c(c2)[C@H]2[C@H](CCN2C(=O)C2CCCCC2)[C@H](CO)N3)cc1` yielded a viability index of 1.11 ± 0.057.
In the case of `COc1cccc(-c2ccc([C@@H]3[C@@H]4CN(S(=O)(=O)Cc5ccccc5)C[C@H]3N4)cc2)c1`, the viability index was 0.808 ± 0.031.
Regarding `COc1ccccc1-c1ccc2c(c1)[C@H]1[C@H](CCN1Cc1ccccc1F)[C@@H](CO)N2`, the viability index came to 1.02 ± 0.035.
Next, `CCS(=O)(=O)N1CC[C@@]2(CC1)CN([C@H](CO)c1[nH]c3cc(OC)ccc3c21)S(=O)(=O)c1ccc(C)cc1`: 1 ± 0.046; `N#C[C@@H]1[C@@H](c2ccccc2C2=CCCCC2)[C@H](CO)N1S(=O)(=O)c1ccccc1`: 1.05 ± 0.1.
The figure for `O=C(C[C@@H]1CC[C@H]2NC[C@H](O)COC[C@@H]2O1)Nc1nccs1` is 1.04 ± 0.068; for `O=C(c1ccc2c(c1)OCO2)N1C[C@@H]2N[C@H](C1)[C@@H]2c1ccc(-c2cncnc2)cc1` it is 1.08 ± 0.035.
In the case of `O=C(C[C@@H]1CC[C@@H]2[C@H](COC[C@@H](O)CN2C(=O)c2ccncc2)O1)NCc1cc(F)cc(F)c1`, the viability index is 1.05 ± 0.12.
`CCS(=O)(=O)N1CC[C@@]2(CC1)CN([C@@H](CO)c1[nH]c3cc(OC)ccc3c21)S(=O)(=O)c1ccc(C)cc1` came in with a viability index of 0.934 ± 0.052.
`C[C@@H]1CN([C@H](C)CO)C(=O)CCCn2nncc2CO[C@@H]1CN(C)S(=O)(=O)c1ccc2c(c1)OCCCO2` had a viability index of 1.025 ± 0.0016.
The molecule `COCc1cn(CC[C@H]2CC[C@H](NC(=O)Nc3c(C)noc3C)[C@@H](CO)O2)nn1` displayed a viability index of 0.927 ± 0.067.
The figure for `O=C(C[C@H]1CC[C@H](NC(=O)C2CC2)[C@@H](CO)O1)Nc1ccccc1` is 0.981 ± 0.031; for `COc1ccc2c3c([C@@H](CO)NC[C@]33CCN(Cc4ccncc4)CC3)n(C)c2c1` it is 1.01 ± 0.045.
`CCCN(C)C[C@@H]1Oc2ncc(-c3cccc(OC)c3)cc2C(=O)N([C@H](C)CO)C[C@@H]1C` yielded a viability index of 0.691 ± 0.3.
Take `CS(=O)(=O)N1C[C@@H]2N[C@H](C1)[C@@H]2c1ccc(-c2ccccc2)cc1`: the viability index was determined as 0.706 ± 0.03.
`COc1ccc2c3c([nH]c2c1)[C@H](CO)N(C[C@]31CCN(Cc2ccncc2)CC1)C(=O)CC1CC1` yielded a viability index of 0.934 ± 0.098.
In turn, `CN1C(=O)c2cc(NC(=O)c3cnccn3)ccc2OC[C@@H]2O[C@H](CC(=O)N[C@@H]3CCN(Cc4ccccc4)C3)CC[C@H]21` registered a viability index of 1.05 ± 0.031.
For `Cc1noc(C)c1NC(=O)Nc1ccc2c(c1)C(=O)N([C@@H](C)CO)C[C@H](C)[C@H](CN(C)S(=O)(=O)c1cccs1)OCCCC[C@@H](C)O2`, the viability index turned out to be 1.09 ± 0.045.
